{"source": "PubChem BioAssay AID1259319", "about": "(Sanford-Burnham Center for Chemical Genomics, 2017)", "note": "In all, about 3,000 compounds went through this assay and about 1,800 (60%) were called active.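 The calls were made as follows: active = activation at or above a set limit, or at least 3 SD above the negative control mean; inactive = the rest.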 The set was probably picked from earlier hits. These entries were drawn from the full list."}
{"molecular_target": "Nuclear receptor subfamily 1 group D member 1 (Homo sapiens) (UniProt P20393)", "sequence (P20393 whole entry, looked up)": "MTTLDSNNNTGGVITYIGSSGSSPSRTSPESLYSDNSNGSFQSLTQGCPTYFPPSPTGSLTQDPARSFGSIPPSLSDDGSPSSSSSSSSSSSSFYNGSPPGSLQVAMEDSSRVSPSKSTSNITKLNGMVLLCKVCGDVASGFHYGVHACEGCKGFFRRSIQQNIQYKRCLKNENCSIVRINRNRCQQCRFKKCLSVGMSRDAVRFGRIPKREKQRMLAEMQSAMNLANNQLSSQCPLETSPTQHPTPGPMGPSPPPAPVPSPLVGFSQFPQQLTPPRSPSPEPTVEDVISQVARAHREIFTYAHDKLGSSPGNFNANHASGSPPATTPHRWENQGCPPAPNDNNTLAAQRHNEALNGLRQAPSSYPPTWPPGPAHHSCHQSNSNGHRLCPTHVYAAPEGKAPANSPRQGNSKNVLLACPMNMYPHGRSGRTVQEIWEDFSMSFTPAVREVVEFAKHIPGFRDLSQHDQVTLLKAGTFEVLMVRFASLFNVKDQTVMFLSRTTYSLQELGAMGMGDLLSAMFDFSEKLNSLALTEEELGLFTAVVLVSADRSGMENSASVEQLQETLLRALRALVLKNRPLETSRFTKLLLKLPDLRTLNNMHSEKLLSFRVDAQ", "assay": "modulators of Rev-erb alpha DNA binding, confirmation, biochemical, FITC-DNA, fluorescence polarization, single point (AID 1259319);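 also: 0% = 35 nM protein with DMSO and 100% = 750 nM protein high control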", "details": "90 min, at 25 µM, active compounds read high"}
{"compound": "Cc1ccc(-c2nc3c(C)cc(Br)cn3c2Cc2ccccc2)cc1", "activation": "14.9% (active)"}
{"compound": "Cc1nc2nc(SCC(=O)Nc3cccc(F)c3)[nH]c2cc1Br", "activation": "20% (active)"}
{"compound": "CCOC(=O)C1=C(c2ccccc2)O/C(=C(/C(=O)OC)C(F)(F)F)S1", "activation": "0.229% (inactive)"}
{"compound": "COc1cc(OC)c(N2CC(C(=O)Nc3cc(Cl)ccc3N3CCOCC3)CC2=O)cc1Cl", "note": "(stereo unspecified)", "activation": "1.79% (inactive)"}
{"compound": "Cc1ccc(-n2c(SCC(=O)NCCC3=CCCCC3)nc3n[nH]c(C)c3c2=N)cc1Cl", "activation": "14.5% (inactive)"}
{"compound": "O=C(COC(=O)c1cccc(Br)c1)Nc1cccc2c1C(=O)c1ccccc1C2=O", "activation": "18.5% (active)"}
{"compound": "COc1cc(OC)cc(-c2c(C#Cc3ccsc3)c3cc(-c4ccc(SC)cc4)ccc3n2C)c1", "activation": "32.1% (active)"}
{"compound": "COCc1cc(C)nc(SCC(=O)Nc2cccc(C)c2)c1C#N", "activation": "-4.78% (inactive)"}
{"compound": "Cc1cc(/C=C(/C#N)C(=O)Nc2ccc(Cl)cc2)c(C)n1-c1cccnc1", "activation": "53.9% (active)"}
{"compound": "COc1ccc(-c2nnc(SCC(=O)c3ccc4c(c3)OCCO4)o2)cc1", "activation": "28.7% (active)"}
{"compound": "COc1ccc(S(=O)(=O)N2CCN(c3ncnc4c(-c5ccccc5)nsc34)CC2)cc1", "activation": "8.1% (inactive)"}
{"compound": "CN1C(=O)c2ccc(C(=O)Nc3ccc(Br)cn3)cc2C1=O", "activation": "30.1% (active)"}
{"compound": "Cc1cc(C)c2nc(SCC(=O)N(C)C3CCS(=O)(=O)C3)cc(C)c2c1", "note": "(stereo unspecified)", "activation": "34.9% (active)"}
{"compound": "COc1cccc(-c2ccc(C#N)c(SCC(=O)NCCc3ccc(Cl)cc3)n2)c1", "activation": "13.2% (inactive)"}
{"compound": "COc1cc(Cl)c(C)cc1NC(=O)COC(=O)c1cc(SC)ccc1Cl", "activation": "23.3% (active)"}
{"compound": "Cc1ccc(S(=O)(=O)c2c[nH]c3ccc(Cl)cc3c2=O)cc1", "activation": "137% (active)"}
{"compound": "CCOC(=O)c1c(NC(=O)CN2C(=O)NC3(CCC(C)CC3)C2=O)sc(C)c1CC", "note": "(stereo unspecified)", "activation": "11% (inactive)"}
{"compound": "COc1ccc(C2=NN(C(=O)CSc3nc(=O)n4ccc(C)cc4n3)C(c3ccc(C)cc3)C2)cc1", "note": "(stereo unspecified)", "activation": "4.15% (inactive)"}
{"compound": "NC(N)=Nc1nc2ccc(Br)cc2c(=O)[nH]1", "activation": "21.2% (active)"}
{"compound": "c1ccc2c(-c3nn4nnnc4c4ccccc34)cccc2c1", "activation": "29.3% (active)"}
{"compound": "COc1cc2c(cc1NC(=O)CN1CCN(S(=O)(=O)c3ccc(F)cc3)CC1)oc1ccccc12", "activation": "3.46% (inactive)"}
{"compound": "CN(C)S(=O)(=O)c1ccc(N2CCCC2)c(C(=O)Nc2ccc(Br)cc2F)c1", "activation": "10.4% (inactive)"}
{"compound": "CCC(C)C1(C2CCCC2)NC(=O)NC1=O", "note": "(stereo unspecified)", "activation": "-1.67% (inactive)"}
{"compound": "c1ccc(-c2cc(-c3nnc4sc(-c5ccccn5)nn34)[nH]n2)cc1", "activation": "26.1% (active)"}
{"compound": "C[n+]1ccc(/C=C/c2c[nH]c3ccccc23)cc1", "activation": "136% (active)"}
{"compound": "Fc1ccc(CNc2nc3ccccc3n3nnnc23)cc1", "activation": "27% (active)"}
